Where “and” joins values, the source holds several entries; their conditions need not be identical. Equal values may be shown once. Screen size: about 34,000 compounds; about 290 (0.85%) showed an effect of 50% or more. The entries come from a sample that favours strong results as a whole.
Test system: Plasmodium falciparum
Assay: Plasmodium falciparum sporozoite viability assay
Format: functional, organism-based
Set-up: scale not given: in the data most compounds retested in dose-response had high values

Structure (SMILES)	Percent Effect [%]	Percent Effect (10 mM as filed; unlikely as a test dose)
CN1CCCC1c1ccc(C(=O)N2CCc3ccccc3C2)s1 (stereo not drawn)	–	96.19% and 93.66% and 95.32%
CC(C)(C)n1ncc2c1CCCC2NCc1ccc2ncccc2c1 (stereo not drawn)	–	67.83% and 75.52%
Cc1cccc(NC(=O)c2sccc2C)n1	7.103	–
CS(=O)(=O)NCc1cn2c(n1)CN(C(=O)c1ccc[nH]1)CC2	-21.11	–
CCOc1ccc(N2CCCN=C2NC(=O)c2cccc(Cl)c2)cc1	-13.96	–
CSc1cc2c(cc1NC(=O)NCCn1ccnc1)OCCO2	–	101.5% and 100.4% and 104.7%
O=C(c1cc(Cl)c[nH]1)N(CCCO)Cc1cccnc1	-9.649	–
O=C(c1cccnn1)N1C[C@@H]2CC[C@H](Oc3cccc(F)c3)[C@@H]2C1	-11.48	–
Cc1cc(-c2cc(F)ccc2C(=O)O)nc(C2CCCCN2C(C)C)n1 (stereo not drawn)	4.863	–
COc1ccc2c(c1)CN(c1cc(N3CCCC3CO)ncn1)CC2 (stereo not drawn)	-18.73	–
CC(O)CN1CCN(Cc2csc(-c3ncccn3)n2)CC1 (stereo not drawn)	–	68.95% and 42.73% and 61.03%
Cc1cnn(CC2CCCN2C(=O)Cc2c(C)noc2Cl)c1 (stereo not drawn)	8.684	–
CC(C)c1n[nH]c(C2CN(C(=O)c3cn4ccccc4n3)CCO2)n1 (stereo not drawn)	-4.937	–
CCOc1cc(/C=C/c2ncc(C(=O)O)s2)cc(Br)c1OC	6.645	–
CC(C)COCC1CN(Cc2ccco2)Cc2ncn(C)c21 (stereo not drawn)	12.26	–
Cc1cc(C)nc(Nc2nccnc2C2CCCN(CCO)C2)n1 (stereo not drawn)	-0.8244	–
CCOCc1ncn2c1CN(C(=O)Nc1ccccc1CC)CC2	3.671	–
CCCNC(=O)Cn1nc(C(C)C)c2cnn(C(C)(C)C)c2c1=O	-2.007	–
O=C(Nc1ccc(N2CCCC2)nc1)N1CCc2sccc2C1	–	-10.47% and -0.9103% and 2.706%
CCOC(=O)CSc1ccc(-c2nc(C)no2)cn1	–	-0.4631% and 0.4035%
CCc1nc(-c2cccc(C(=O)O)c2)no1	7.751	–
O=C(CN1CCCC1c1noc(C2CC2)n1)NCCc1ccsc1 (stereo not drawn)	13.6	–
CC(C)(CO)Nc1ccc(-c2nc(-c3ccccc3F)no2)cn1	–	13.89% and 24.65%
CC(C)Nc1ncnc2c1CCN(C(=O)c1ccc[nH]1)CC2	-7.967	–

Structure (SMILES)	Percent Effect [%]	Percent Effect (10 mM as filed; unlikely as a test dose)
Cn1ncc2c1CCCC2NCc1cnc(-c2ccccc2)nc1 (stereo not drawn)	18.56	–
COc1cccc(-c2ccnc(C3CCNCC3)c2)c1	4.65	–
CCc1ccc(CN2CCCCC2c2n[nH]cc2-c2cc(C)no2)cc1.Cl (stereo not drawn)	–	63.83% and 48.62% and 58.14%
COCc1noc(-c2ccc(N3CCCC3c3ccc(F)cc3)nc2)n1 (stereo not drawn)	-8.49	–
CC(C)(C)c1cn2nc(N3CCCC(Cn4cncn4)C3)sc2n1 (stereo not drawn)	–	61.38% and 60.13% and 50.37%
Cc1cc(NC(=O)c2ccc(CN3CC[C@H](O)C3)cc2)ccc1F	–	96.75% and 98.24%
O=C(Cc1cn2ccsc2n1)N1CCCC(n2ccnc2)C1 (stereo not drawn)	9.411	–
CN1CCN(Cc2ccc(-c3ccc(-c4ccn[nH]4)cc3)nc2)CC1	–	56.12% and 32.6%
O=C(Nc1ccc(Cl)cc1)c1nn(C2CCS(=O)(=O)C2)c2c1CCCC2 (stereo not drawn)	–	-17.96% and -20.43%
O=C(CCc1ccsc1)Nc1ccnn1C1CCS(=O)(=O)C1 (stereo not drawn)	-2.999	–
CN(C)CCNc1ccc(-c2nc(-c3ccccc3F)no2)cn1	–	80.1% and 68.27%
CCN1CC[C@@]2(C(=O)N3CCOCC3)CCN(C(=O)C(C)C)CC[C@@H]12.O=C(O)C(F)(F)F	20.75	–
Cc1ccccc1CCNC(=O)CN1CCCC(Cn2cncn2)C1 (stereo not drawn)	7.953	–
Cc1nc(COc2ccc(OC3CCCCNC3=O)cc2)oc1C (stereo not drawn)	–	96.35% and 88.4%
CCOCC1CN(C(=O)c2cscn2)Cc2cnn(CC3CC3)c21 (stereo not drawn)	11.53	–
OC[C@@H]1CCCN1c1ccc(-c2nc(CCc3ccccc3)no2)cn1	-12.02	–
OC(COCc1ccc2c(c1)OCO2)CN1CC(n2cccn2)C1 (stereo not drawn)	13.47	–
CNC(=O)Cc1ccc(NC(=O)NC(C)C(C)C)cc1 (stereo not drawn)	–	-4.587% and -4.397% and -12.09%
Cc1nn(CC(C)C)c(N(C)C)c1CNCc1ccccc1CO	9.702	–
Cc1ccc(-c2nccn2-c2ccc(OC3CCN(C)CC3)cc2)o1	–	49.42% and 35.94%
CC(=O)NC1CCCN(C(=O)NCc2cccnc2N(C)C)C1 (stereo not drawn)	-28.43	–
O=C(O)C(F)(F)F.O=C1COC2(CCN(Cc3ccoc3)CC2)CN1c1ccsc1	-2.422	–
Fc1cccc(-c2nc(CN3CCCC3Cn3cccn3)co2)c1 (stereo not drawn)	3.787	–
COc1cccc(OCC2CCCN(C(=O)c3cnc(C)nc3O)C2)c1 (stereo not drawn)	-6.706	–

Structure (SMILES)	Percent Effect [%]	Percent Effect (10 mM as filed; unlikely as a test dose)
c1csc(-c2noc(CN3CCCCC3Cn3cccn3)n2)c1 (stereo not drawn)	–	24.36% and 19.77% and 16.14%
CNC(=O)c1cc(C2CCCNC2)n[nH]1.Cl (stereo not drawn)	11.11	–
COCC1CC2(CCN(c3cccc(C)n3)CC2)CN1c1ncccn1.O=C(O)C(F)(F)F (stereo not drawn)	-2.7	–
Cc1nc(CC(=O)N2CCC(c3nn(C)c4ncccc34)CC2)cs1.Cl	3.729	–
CN1CCN(C2CCN(CCOc3ccccc3)CC2)C1=O	2.798	–
O=S1(=O)CCC(N(Cc2nc(-c3ccccn3)no2)Cc2cccs2)C1 (stereo not drawn)	22.13	–
Cn1nccc1CNC(=O)CCn1nc(C(F)(F)F)c(Cl)c1C1CC1	10.43	–
CCC(=O)NC1CCCN(C(=O)Nc2cc(-c3ccccc3)on2)C1 (stereo not drawn)	–	86.86% and 95.97%
Cc1cc(C)n(C2CCN(Cc3nc4ccccc4n3C)CC2)n1	1.623	–
Cc1nccc(C(=O)N2CCCC(c3cc(C(F)(F)F)[nH]n3)C2)n1 (stereo not drawn)	8.419	–
CC(=O)N1CCN(c2ccc3ccc(C(=O)NC4CCCC4)cn23)CC1	-4.944	–
O=C(Nc1ccccc1OCCc1ccccn1)N1CCOCC(O)C1 (stereo not drawn)	6.804	–
CSc1ccccc1C(=O)Nc1ccc(OC2CCN(C)CC2)cc1	–	86.05% and 73.83% and 74.05%
COc1ccncc1NC(=O)c1[nH]nc(C(C)C)c1Br	–	41.3% and 28.4%
Cc1nc(C)c(CNC(=O)N2CCc3ccccc3C2CO)s1 (stereo not drawn)	-12.91	–
CN(C)c1ccc(CC2COCCN(Cc3nccn3C)C2)nn1 (stereo not drawn)	-1.339	–
COc1cccc(CNC(=O)C(c2cccc(F)c2)N2CCOCC2)c1 (stereo not drawn)	-3.044	–
O=C(CC1CC1)N1CCCn2nnc(CNc3ncccn3)c2C1	2.773	–
Cc1cnccc1-n1nc(C(C)C)nc1CCN(C)S(C)(=O)=O	–	-20.65% and -22.07%
O=C(Cn1cc(C2CC2)nn1)N(Cc1ccco1)CC1CCCO1 (stereo not drawn)	-0.6519	–
CC(C)[C@H](NS(C)(=O)=O)C(=O)NCc1cc(-c2ccccc2)n[nH]1	-6.181	–
NC(=O)c1ccc(CN2CCCC(O)C2)cc1 (stereo not drawn)	-1.578	–
CN(C)c1ccc(NC(=O)N2CCCCCC2c2ccncc2)cn1 (stereo not drawn)	–	-8.99% and -20.34% and -20.82%
Cc1cnn(CCC(=O)NS(=O)(=O)N2CCc3ccccc32)c1	–	-13.26% and -21.53% and -23.4%

Structure (SMILES)	Percent Effect [%]	Percent Effect (10 mM as filed; unlikely as a test dose)
CC1CCN(S(=O)(=O)NCc2ccccc2Cn2cccn2)CC1	3.533	–
COc1ccc(-c2cnc(N(C)C)nc2C2CN(C(C)=O)CCO2)cc1 (stereo not drawn)	14.8	–
Cc1cccc(CN2CCn3c(COc4ncccn4)nnc3C2)n1	-3.893	–
COc1cc(N2C[C@@H]3COC[C@]3(COCc3ccccn3)C2)ncn1.O=C(O)C(F)(F)F.O=C(O)C(F)(F)F	7.967	–
O=C(Nc1cccnc1)C1Cc2nc(-c3ccsc3)sc2N1CC1CC1.O=C(O)C(F)(F)F (stereo not drawn)	–	89.12% and 90.39% and 85.39%
CC(=O)Nc1ncc(S(=O)(=O)Nc2ccc(C)cc2)s1	–	-23.3% and -22.01%
Cn1cc(CCC(=O)NS(=O)(=O)N2CCCc3ccccc32)cn1	–	95.69% and 93.95% and 93.94%
c1ccc2sc(N3CCOC(Cn4cccn4)C3)nc2c1 (stereo not drawn)	9.76	–
CCc1cc(O)nc(C2CCCN2C(=O)c2cc(CC)on2)n1 (stereo not drawn)	0.3331	–
Cc1ncccc1NC(=O)[C@@H]1CCO[C@@H]2CCN(c3ccncn3)C[C@H]21	1.798	–
COCCc1noc(CN2CCCC2Cn2nc(C)nc2C)n1 (stereo not drawn)	16.37	–
Cc1ccc(C(O)CN2CCN(Cc3nccn3C)CC2)cc1C (stereo not drawn)	1.122	–
CCn1c(N)nc2cc(C(=O)NCCc3nnc(C)s3)cnc21	–	-8.165% and -11.66%
OC1CCN(c2ccccc2NCc2nc(-c3cccs3)no2)CC1	–	22.91% and 47.25% and 30.27%
CN(C)C(=O)c1cnc(-c2ccc3c(c2)OCO3)s1	–	-22.33% and -36.75%
CCNc1cc2c(nn1)CCN(C(=O)c1ccc3c(c1)OCO3)C2	6.984	–
CC(C)c1nccn1-c1cncc(C2CCCN(C3CCCC3)C2)n1 (stereo not drawn)	-6.527	–
NC(=O)c1cn[nH]c1C1CCCN1C(=O)c1ccccc1 (stereo not drawn)	-3.133	–
Cc1nc(C)c(C(=O)OCCNc2ncccc2C#N)s1	25.07	–
COCC(NC(=O)c1cn2ccsc2n1)c1ccnn1C (stereo not drawn)	0.7162	–
CC(O)CN1CCN(C(=O)CCOc2ccccc2F)CC1 (stereo not drawn)	–	8.088% and -8.879% and -8.774%
